# Measurements from ChEMBL document CHEMBL1961873, “Compounds: GSK PKIS; Assays: Nanosyn kinase panel” (2012).
# Assays:
# [1] = biological target: T1, Inhibitor of nuclear factor kappa-B kinase subunit epsilon (Homo sapiens) (UniProt Q14164); details: at 1 µM;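 also: reported values are averaged percent inhibition figures against human IKKε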
# T1 sequence (whole entry): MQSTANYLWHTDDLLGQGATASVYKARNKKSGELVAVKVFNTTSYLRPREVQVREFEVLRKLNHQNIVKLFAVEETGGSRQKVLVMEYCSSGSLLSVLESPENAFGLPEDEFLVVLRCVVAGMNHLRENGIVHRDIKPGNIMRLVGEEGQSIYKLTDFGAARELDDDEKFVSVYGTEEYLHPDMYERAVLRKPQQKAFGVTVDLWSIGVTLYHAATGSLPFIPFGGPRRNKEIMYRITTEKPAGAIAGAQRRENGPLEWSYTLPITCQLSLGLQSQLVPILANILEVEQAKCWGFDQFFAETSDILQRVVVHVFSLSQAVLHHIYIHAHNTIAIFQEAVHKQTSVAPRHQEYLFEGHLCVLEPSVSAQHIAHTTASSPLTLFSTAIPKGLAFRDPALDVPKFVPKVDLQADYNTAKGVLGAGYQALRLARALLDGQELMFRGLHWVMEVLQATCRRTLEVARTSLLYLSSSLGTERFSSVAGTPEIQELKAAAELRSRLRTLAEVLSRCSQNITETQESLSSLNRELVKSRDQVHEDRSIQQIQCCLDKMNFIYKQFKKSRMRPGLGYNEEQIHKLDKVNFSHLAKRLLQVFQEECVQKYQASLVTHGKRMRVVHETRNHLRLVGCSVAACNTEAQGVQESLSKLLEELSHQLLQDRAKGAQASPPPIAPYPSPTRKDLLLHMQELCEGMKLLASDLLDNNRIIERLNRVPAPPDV
# [2] = biological target: T2, Serine/threonine-protein kinase Nek1 (Homo sapiens) (UniProt Q96PY6); details: at 0.1 µM
# T2 sequence (whole entry): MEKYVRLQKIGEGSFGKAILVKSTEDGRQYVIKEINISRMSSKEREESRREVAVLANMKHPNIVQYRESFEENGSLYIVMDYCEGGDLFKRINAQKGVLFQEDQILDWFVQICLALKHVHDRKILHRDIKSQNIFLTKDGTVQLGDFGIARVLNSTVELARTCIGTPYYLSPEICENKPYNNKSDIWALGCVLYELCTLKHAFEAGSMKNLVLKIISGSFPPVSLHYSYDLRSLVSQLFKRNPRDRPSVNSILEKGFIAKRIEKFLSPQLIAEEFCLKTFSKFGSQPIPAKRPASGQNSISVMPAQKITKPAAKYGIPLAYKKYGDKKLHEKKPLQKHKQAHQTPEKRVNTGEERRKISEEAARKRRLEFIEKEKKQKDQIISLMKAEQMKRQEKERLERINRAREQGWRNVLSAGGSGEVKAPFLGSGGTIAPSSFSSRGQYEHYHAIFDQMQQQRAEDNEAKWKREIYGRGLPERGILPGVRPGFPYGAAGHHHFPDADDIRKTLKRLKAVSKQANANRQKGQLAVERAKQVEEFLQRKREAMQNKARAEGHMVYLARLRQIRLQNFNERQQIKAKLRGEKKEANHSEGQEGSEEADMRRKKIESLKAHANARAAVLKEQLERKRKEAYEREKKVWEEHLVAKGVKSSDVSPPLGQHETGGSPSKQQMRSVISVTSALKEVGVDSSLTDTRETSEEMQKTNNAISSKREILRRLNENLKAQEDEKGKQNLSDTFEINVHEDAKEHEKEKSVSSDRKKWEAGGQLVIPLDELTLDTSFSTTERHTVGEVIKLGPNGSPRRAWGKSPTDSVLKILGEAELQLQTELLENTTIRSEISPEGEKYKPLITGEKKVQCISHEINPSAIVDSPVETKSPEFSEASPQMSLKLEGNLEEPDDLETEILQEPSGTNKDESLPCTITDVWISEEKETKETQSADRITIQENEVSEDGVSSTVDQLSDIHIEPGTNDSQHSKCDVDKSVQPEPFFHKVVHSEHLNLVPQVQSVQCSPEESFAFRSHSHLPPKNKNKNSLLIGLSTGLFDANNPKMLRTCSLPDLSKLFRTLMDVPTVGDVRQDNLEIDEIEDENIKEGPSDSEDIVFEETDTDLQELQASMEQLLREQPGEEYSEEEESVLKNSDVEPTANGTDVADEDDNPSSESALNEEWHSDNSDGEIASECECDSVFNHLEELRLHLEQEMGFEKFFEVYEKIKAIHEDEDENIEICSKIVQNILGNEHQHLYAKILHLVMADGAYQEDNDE
# [3] = biological target: T2, Serine/threonine-protein kinase Nek1 (Homo sapiens); details: at 1 µM
# [4] = biological target: T3, Serine/threonine-protein kinase Nek2 (Homo sapiens) (UniProt P51955); details: at 0.1 µM
# T3 sequence (whole entry): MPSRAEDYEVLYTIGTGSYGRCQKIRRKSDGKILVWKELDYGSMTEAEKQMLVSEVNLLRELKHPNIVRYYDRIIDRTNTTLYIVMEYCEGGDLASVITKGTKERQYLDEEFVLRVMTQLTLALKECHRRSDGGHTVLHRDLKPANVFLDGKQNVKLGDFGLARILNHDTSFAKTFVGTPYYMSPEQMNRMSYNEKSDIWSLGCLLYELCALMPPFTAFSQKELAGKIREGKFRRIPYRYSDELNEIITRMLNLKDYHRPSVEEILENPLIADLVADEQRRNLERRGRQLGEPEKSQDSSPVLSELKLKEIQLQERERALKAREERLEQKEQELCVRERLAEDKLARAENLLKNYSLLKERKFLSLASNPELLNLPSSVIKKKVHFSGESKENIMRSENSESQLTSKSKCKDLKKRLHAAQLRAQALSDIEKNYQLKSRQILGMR
# [5] = biological target: T3, Serine/threonine-protein kinase Nek2 (Homo sapiens); details: at 1 µM
# [6] = biological target: Serine/threonine-protein kinase Nek6 (Homo sapiens) (UniProt Q9HC98); details: at 0.1 µM
# Sequence of Serine/threonine-protein kinase Nek6 (Homo sapiens) (Q9HC98 whole entry): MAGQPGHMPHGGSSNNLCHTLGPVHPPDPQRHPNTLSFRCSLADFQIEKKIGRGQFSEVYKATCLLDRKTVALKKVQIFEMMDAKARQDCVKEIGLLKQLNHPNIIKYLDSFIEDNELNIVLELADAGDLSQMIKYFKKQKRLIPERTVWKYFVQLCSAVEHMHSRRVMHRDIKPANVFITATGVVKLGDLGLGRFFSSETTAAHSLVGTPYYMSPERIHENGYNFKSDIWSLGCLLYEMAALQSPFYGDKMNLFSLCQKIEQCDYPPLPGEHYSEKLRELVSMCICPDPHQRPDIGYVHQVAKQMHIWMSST
# [7] = biological target: Serine/threonine-protein kinase Nek6 (Homo sapiens) (UniProt Q9HC98); details: at 1 µM
# [8] = biological target: Serine/threonine-protein kinase Nek7 (Homo sapiens) (UniProt Q8TDX7); details: at 0.1 µM
# Sequence of Serine/threonine-protein kinase Nek7 (Homo sapiens) (Q8TDX7 whole entry, looked up): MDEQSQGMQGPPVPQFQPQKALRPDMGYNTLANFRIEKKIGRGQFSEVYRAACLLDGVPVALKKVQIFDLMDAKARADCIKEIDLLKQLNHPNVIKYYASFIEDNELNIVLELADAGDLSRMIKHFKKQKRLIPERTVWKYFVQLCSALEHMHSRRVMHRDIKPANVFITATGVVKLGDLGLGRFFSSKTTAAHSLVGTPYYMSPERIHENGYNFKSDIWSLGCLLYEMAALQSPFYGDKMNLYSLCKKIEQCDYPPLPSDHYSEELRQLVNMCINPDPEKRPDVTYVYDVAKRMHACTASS
# [9] = biological target: Serine/threonine-protein kinase Nek7 (Homo sapiens) (UniProt Q8TDX7); details: at 1 µM
# [10] = biological target: T4, Serine/threonine-protein kinase Nek9 (Homo sapiens) (UniProt Q8TD19); details: at 0.1 µM;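 also: reported value is the mean percent inhibition of NEK9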
# T4 sequence (whole entry): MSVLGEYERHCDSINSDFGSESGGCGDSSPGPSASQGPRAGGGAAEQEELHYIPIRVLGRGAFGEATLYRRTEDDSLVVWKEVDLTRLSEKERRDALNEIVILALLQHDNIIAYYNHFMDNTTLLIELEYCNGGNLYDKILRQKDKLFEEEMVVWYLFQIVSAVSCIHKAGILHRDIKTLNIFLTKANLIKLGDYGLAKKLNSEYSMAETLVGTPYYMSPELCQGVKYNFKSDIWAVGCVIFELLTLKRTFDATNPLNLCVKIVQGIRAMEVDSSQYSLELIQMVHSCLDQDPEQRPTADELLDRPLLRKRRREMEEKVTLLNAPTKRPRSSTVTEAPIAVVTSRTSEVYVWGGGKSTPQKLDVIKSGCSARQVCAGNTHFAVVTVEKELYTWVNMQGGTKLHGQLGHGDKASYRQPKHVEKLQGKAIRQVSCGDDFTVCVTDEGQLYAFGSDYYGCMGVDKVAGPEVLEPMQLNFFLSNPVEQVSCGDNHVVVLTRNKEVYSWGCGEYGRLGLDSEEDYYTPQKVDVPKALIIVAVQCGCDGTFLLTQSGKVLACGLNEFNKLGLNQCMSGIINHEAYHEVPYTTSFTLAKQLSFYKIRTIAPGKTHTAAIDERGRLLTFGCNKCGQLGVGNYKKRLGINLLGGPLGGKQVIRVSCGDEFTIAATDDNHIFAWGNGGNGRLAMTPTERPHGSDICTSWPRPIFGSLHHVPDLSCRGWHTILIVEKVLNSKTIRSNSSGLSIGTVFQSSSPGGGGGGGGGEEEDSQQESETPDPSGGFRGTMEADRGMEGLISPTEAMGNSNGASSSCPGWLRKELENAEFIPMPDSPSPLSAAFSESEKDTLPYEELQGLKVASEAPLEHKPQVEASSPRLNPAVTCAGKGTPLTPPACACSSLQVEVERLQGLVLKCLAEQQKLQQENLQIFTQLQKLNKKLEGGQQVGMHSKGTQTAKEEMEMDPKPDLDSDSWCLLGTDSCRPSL
smiles,measurement,setting,value
O=C1Nc2ccccc2/C1=C/Nc1ccc2[nH]c(=O)[nH]c2c1,inhibition,[1],23.3%
same,inhibition,[2],2.99%
same,inhibition,[3],2.85%
same,inhibition,[4],5.3%
same,inhibition,[5],5.56%
same,inhibition,[6],2.8%
same,inhibition,[7],4.32%
same,inhibition,[8],6.08%
same,inhibition,[9],4.96%
same,inhibition,[10],9.7%
